# Assay outcomes: PubChem BioAssay, several laboratories
# NR3A LBD binder: modulators (binders) of human NR3A ligand-binding domain; NR3A LBD differential scanning fluorimetry, Tm shift; 0% = protein alone, 100% = glycine-bound protein; Tm shift relative to glycine control, % at 25 µM; AID 1259313; 340,000 tested, 2.5% active;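 active means melting temperature shift of at least 10% of the positive control shift, at one fixed dose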
# Vif inh: inhibitors of HIV Vif; 340,000 tested, 0.35% active; HEK293T cells, Vif self-association by quenched fluorescence, imaging, 24 h; inhibition, % at 7.49 µM; AID 602346; in the data active means inhibition above about 50%, passing the limit was not always enough; inconclusive means no clear call, values can overlap the other calls; inactive means below about 31%
# NadD inh: blocks S. aureus nicotinate mononucleotide adenylyltransferase; 360,000 tested, 0.78% active; purified NadD enzyme, colorimetric absorbance read-out; inhibition, % at 20 µM; AID 602399; in the data active means inhibition above about 26%
# esBAF inh: SWI/SNF esBAF complex inhibition; reporter increase, % at 12.5 µM; AID 602393; 350,000 tested, 2% active; mouse ES cells, Bmi1-luciferase knock-in reporter, 24 h; 100% = twice the neutral-well signal; in the data active means activation above about 40%; inconclusive means no clear call, values can overlap the other calls;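 further: 0% = median of the plate's neutral control wells and 100% = double that signal; a rise in the Bmi1 reporter signal indicates esBAF inhibition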
# SMARCA2 act: increases SMARCA2 function in MMTV reporter cells; MG213 cells, MMTV-luciferase reporter, dexamethasone, overnight; activation, % at 9.1 µM; 370,000 tested, 1% active; in the data active means activation above about 7.8%;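 further: 0% = vehicle wells and 100% = reference activator wells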
# SKN-1 block: C. elegans SKN-1 inhibition. C. elegans VP596 Pgst-4::GFP/RFP ratio, acrylamide-induced, 24 h. inhibition, % at 21.8 µM. 360,000 tested, 0.49% active. AID 624304;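 active means interference check ratio from 0.5 to 1.5 plus GFP to RFP signal ratio inhibition reaching or exceeding a fixed threshold, cut at about 30% in these data, passing the limit was not always enough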
# NadD inh conf: NadD (S. aureus) inhibition, single concentration confirmation; shares compounds with NadD inh; purified S. aureus NadD, colorimetric enzyme assay; inhibition, % at 20 µM; 2,000 tested, 13% active; AID 624309; in the data active means inhibition mostly above about 42%, no sharp cut-off; inactive means mostly below about 42%
# * hit, by the source's call; ? = inconclusive; nt = not tested or not shown. Shown are actives, neighbours in structure and some others; about 5.2% of the full set was active somewhere.
SMILES,NR3A LBD binder,Vif inh,NadD inh,esBAF inh,SMARCA2 act,SKN-1 block,NadD inh conf
Cc1ccnc(NS(=O)(=O)c2ccc(NC(=O)c3cc(-c4ccc(Br)cc4)nc4ccccc34)cc2)n1,6.4,11.9,73.5*,nt,-0.5,16.1,46.2*
Cc1ccc(-n2c(=O)c3cc4c(=O)n(-c5ccc(C)c(C)c5)c(=O)c4c(C(=O)c4ccc(C(=O)O)cc4)c3c2=O)cc1C,-0.8,-2.9,33.9*,0.1,-4.5,-1.0,11.4
O=c1[nH]c(C2CCN(S(=O)(=O)c3ccc(F)cc3)CC2)nc2c1nnn2Cc1ccc2c(c1)OCCO2,-4.4,-4.3,30.1*,-6.0,1.9,14.2,32.3
CC(C)(C)n1nc2c(c1NC(=O)c1ccc(S(=O)(=O)N3CCCC3)cc1)CSC2,-1.9,nt,31.2*,2.8,-0.5,8.9,47.7*
CC(C)S(=O)(=O)c1ccc(C(=O)Nc2ccc(F)cc2F)cn1,-1.0,7.3,1.1,nt,1.6,-5.3,nt
COc1ccc(C(=O)NC(=S)Nc2nc(-c3ccc(OC)c(Br)c3)cs2)cc1Br,1.2,15.3,33.2*,-1.0,0.5,15.2,0.5
Cc1nc(/N=C(\N)NC(=O)N2c3ccccc3Sc3ccccc32)nc2ccccc12,-1.9,-1.8,30.6*,nt,-2.2,5.5,19.7
CCCNC(=O)NC[C@H]1[C@H](c2ccc(C3=CCCC3)cc2)[C@@H](CO)N1C(=O)CC,nt,nt,nt,3.0,nt,nt,nt
CCc1ccc(N(CC(=O)NCc2ccco2)C(=O)CCC(=O)Nc2ccccn2)cc1,-0.9,1.1,23.9*,-2.1,4.4,13.6,4.3
Oc1ccc2ccccc2c1/C=C/c1ccc2c(Br)cc(Br)c(O)c2n1,15.0*,-11.7,57.7*,nt,-5.4,3.2,32.9
Cc1ccc(C(=O)OCC(=O)Nc2sc3c(c2C#N)CCCCC3)cc1NC(=O)c1ccco1,-0.3,1.3,35.9*,10.2,-0.4,13.1,11.6
COc1ccc(C(=O)NNC(=S)NC(=O)c2cc(-c3ccccc3)nc3ccccc23)cc1,14.3*,2.3,49.1*,nt,-2.8,23.5,67.7*
Cc1ccccc1N(C(=O)Cc1ccsc1)C(C(=O)NC1CCCCC1)c1ccc(F)cc1 (centres undefined),0.5,-13.3,30.6*,-9.3,-1.0,-2.4,-3.4
COc1cccc(-c2ccc3n(c2=O)C[C@H]2[C@H](CO)[C@@H](C(=O)NC4CCC4)N(S(C)(=O)=O)[C@@H]32)c1,nt,nt,nt,-2.5,nt,nt,nt
COc1cccc(NC(=O)C(C)(C)C)c1,-0.3,-1.2,-5.2,-2.0,0.1,0.2,nt
CC(C)(C)C(=O)COC(=O)c1cccc(NC(=O)c2ccco2)c1,4.4,-1.4,-3.2,18.2,-1.9,-0.4,nt
C[C@H](CO)N1C[C@H](C)[C@H](CN(C)C(=O)Nc2ccccc2)Oc2ncc(-c3ccc(C#N)cc3)cc2C1=O,nt,nt,nt,-2.4,nt,nt,nt
COCCn1c(SCc2nc3scc(-c4ccc(Cl)cc4)c3c(=O)[nH]2)nnc1-c1cccc(C)c1,0.5,0.4,32.5*,nt,-5.2,6.6,26.2
C[C@@H]1CN([C@H](C)CO)C(=O)c2cccc(NC(=O)NC3CCCCC3)c2O[C@@H]1CN(C)Cc1ccc2c(c1)OCO2,nt,nt,nt,-1.5,nt,nt,nt
Cc1nc2c(C(=O)NCCc3ccccc3)c[nH]n2c(=O)c1Cl,-8.9,3.2,5.4,nt,-1.9,5.7,nt
CCN1CCN(c2ccc(NC(=O)c3ccco3)cc2Cl)CC1,0.8,9.9,2.8,36.0,3.4,-0.3,nt
O=C(CC1N=C2c3ccccc3N=C(SCc3ccc(Cl)cc3)N2C1=O)NCc1ccco1 (centres undefined),-3.7,nt,49.1*,12.0,nt,14.0,59.5*
O=C(Nc1cccc(-c2nc3ccccc3s2)c1)c1cc(-n2cnnc2)ccc1Cl,-5.9,-5.5,39.6*,81.8*,nt,11.1,0.8
CCOC(=O)Cn1c(=NC(=O)c2sc3ccccc3c2Cl)sc2cc(S(N)(=O)=O)ccc21,2.7,-8.2,51.1*,-1.8,0.3,6.6,-1.5
CCCNC(=O)C[C@H]1CC[C@H]2[C@H](COc3ccc(NC(=O)c4cccs4)cc3C(=O)N2C)O1,nt,nt,nt,-3.7,nt,nt,nt
SMILES,NR3A LBD binder,Vif inh,NadD inh,esBAF inh,SMARCA2 act,SKN-1 block,NadD inh conf
Cc1ccc(C(=O)OCC(=O)Nc2sc3c(c2C#N)CCCC3)cc1NC(=O)c1ccco1,-2.5,-8.5,58.7*,-0.6,3.3,-2.6,17.2
COc1ccc(NC(=O)CSc2nnc(-c3cccs3)o2)cc1Cl,nt,nt,nt,nt,-2.9,nt,nt
O=C(/C=C/c1cccs1)Nc1cccc(NC(=O)/C=C/c2cccs2)n1,23.7*,-4.4,32.3*,?,-1.4,4.5,32.8
O=C(Nc1c2c(nn1-c1ccc(F)cc1)CSC2)c1ccc(S(=O)(=O)N2CCOCC2)cc1,7.2,-4.5,41.8*,4.5,nt,7.5,34.0
COc1ccc(-c2nc(/C=C3\C(C)=Nc4ccccc43)c(O)o2)cc1,-3.6,-10.3,16.5,nt,-4.4,10.1,nt
COc1ccc(CN2CC(COCc3ccccc3)Oc3ccccc3S2(=O)=O)cc1 (centres undefined),1.2,-1.3,-2.2,-3.0,-2.1,1.9,nt
Cc1ccc(S(=O)(=O)NCC(=O)OCc2cc(=O)oc3cc(C)ccc23)cc1,-0.2,-17.1,-2.4,0.1,-2.4,4.0,nt
COc1ccc(/C=C/C(=O)NC(=S)Nc2cc3oc4ccccc4c3cc2OC)cc1,-1.0,5.2,2.8,nt,0.1,8.1,nt
O=C(CC1OC(=O)c2ccccc21)Nc1cc(Cl)ccc1N1CCCC1 (centres undefined),0.3,1.9,31.8*,-3.1,-0.2,-4.1,11.5
COc1cccc(C2CC(c3cccs3)=NN2C(=O)CSc2nc3ccccc3s2)c1OC (centres undefined),-1.0,-10.8,5.1,nt,-2.6,15.3,nt
COc1ccc(CC(=O)OCn2nnc3ccccc3c2=O)cc1OC,1.6,-3.6,-5.2,-5.1,4.3,-7.7,nt
CC(C)(C)c1ccc(-c2cc(C(=O)NNC(=O)Nc3ccccc3)c3ccccc3n2)cc1,11.9*,8.1,37.2*,10.0,5.1,-5.1,24.5
C[C@@H]1CCCCO[C@@H](CN(C)S(=O)(=O)c2ccccc2)[C@@H](C)CN([C@@H](C)CO)C(=O)c2cc(NS(=O)(=O)c3ccc(Cl)cc3)ccc2O1,nt,nt,nt,4.4,nt,nt,nt
c1ccc(Oc2cc(-c3ccccc3)nc(-c3ccccc3)n2)cc1,1.5,9.0,0.3,nt,-1.4,6.1,nt
O=C(O)C1CC=CCC1C(=O)N1CCN(c2nc(-c3ccccc3Cl)c3cc(Br)ccc3n2)CC1 (centres undefined),-4.2,1.6,35.8*,nt,-6.7,0.2,27.7
